# Compound activity deposited in PubChem BioAssay by several laboratories.
# In the library only some 1.7% were active in any assay of this set; here they are far more common.
# MT1-MMP txn act: activates MT1-MMP transcription; HT1080 MT1-MMP promoter luciferase reporter, luminescence, overnight; stronger effect = higher value; activation factor at 10 µM; 86,000 compounds, 0.16% hits;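 active = activation factor of at least 2 for MT1-MMP transcription at 10 µM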
# Smad3 FoxH1 inh: Smad3 (human) transcription factor binding inhibition | P84022 | TR-FRET Smad3/Dy647-FoxH1 peptide binding, europium anti-His | inhibition, % at 25 µM | 88,000 compounds, 0.29% hits | AID 630;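 active = compounds that reduce the energy-transfer binding signal between the protein and its labelled peptide by more than half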;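 also: 0% = Smad3 plus labelled peptide maximal FRET and 100% = peptide-only background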
# Target sequence (P84022 whole entry, looked up): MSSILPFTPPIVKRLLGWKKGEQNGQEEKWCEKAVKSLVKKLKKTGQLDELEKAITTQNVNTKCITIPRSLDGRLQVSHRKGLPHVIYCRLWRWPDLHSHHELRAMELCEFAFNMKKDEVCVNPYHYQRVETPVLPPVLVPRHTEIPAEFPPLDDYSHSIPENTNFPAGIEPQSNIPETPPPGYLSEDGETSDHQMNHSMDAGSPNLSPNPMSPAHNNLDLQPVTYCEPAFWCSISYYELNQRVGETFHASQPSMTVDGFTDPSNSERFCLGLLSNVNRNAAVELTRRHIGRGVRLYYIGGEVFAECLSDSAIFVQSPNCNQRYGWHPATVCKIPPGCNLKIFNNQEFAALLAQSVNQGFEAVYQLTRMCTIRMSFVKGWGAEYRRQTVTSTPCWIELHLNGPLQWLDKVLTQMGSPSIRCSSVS
# Measles CPE: protection of cells from measles virus; Measles virus-infected cells, CPE protection, absorbance; protection (pct of control), % at 4 µM; 140,000 compounds, 1.5% hits; AID 841; in the data active = protection mostly above about 24%, no sharp cut-off; inactive = mostly below about 26%
# * marks the source's active call; other numbers are inactive results; · = no result given; + = active, no number.
SMILES,MT1-MMP txn act,Smad3 FoxH1 inh,Measles CPE
CC1=NN(c2ccc(S(=O)(=O)O)cc2)C(=O)/C1=C\c1ccc(Cl)cc1,·,-1,·
CCOC(=O)Cc1csc(NC(=O)c2ccc(S(=O)(=O)N3CCCCC3)cc2)n1,·,·,39*
CC(C)CCn1c(SCC(=O)N2CC(=O)Nc3ccccc32)nc2scc(-c3cccs3)c2c1=O,1,2,6
CCC(=O)OCN1C(=O)C=CC1=O,·,32,·
Cc1ccc(S(=O)(=O)N(C)C)cc1-n1c(SCC(=O)Nc2ccc(F)c(F)c2F)nc2ccccc2c1=O,·,·,8
O=C(CSc1n[nH]c(-c2cccs2)n1)NCc1cccs1,1,5,7
Cc1ccccc1C(=O)NC1CCN(CC(=O)Nc2c(C)cccc2C)CC1,1.2,5,39*
OC1(c2ccccc2F)CCN(Cc2nnc(-c3ccccc3)o2)CC1,1.2,3,81*
COc1cccc(-n2c(Cc3cc(=O)[nH]c(=O)[nH]3)nnc2SCC(=O)NC2CCCC2)c1,1.1,1,50*
Nc1[nH]c(N=NC(=O)c2ccccc2)c2ccccc12,·,·,19
Cc1ccc2nc(Cl)c(/C=N/NC(=O)[C@H]3C[C@@H]3c3ccccc3)cc2c1,·,·,10
CCOc1cc(C(=O)NCC(C)CN(C)C)cc(OCC)c1OCC (stereo not given),1.1,5,13
CCc1nc(Nc2ccc3c(c2)OCO3)c2oc3ccccc3c2n1,·,·,57*
CCCNc1ncnc2c1cnn2-c1ccc(OC)cc1,0.8,1,9
C/C(=N/NC(=O)CN1CCN(S(=O)(=O)c2ccc(Br)cc2)CC1)c1ccco1,·,·,3
CCOc1ccccc1NC(=O)c1cc(CC(C)C)oc1C,1.3,0,4
O=C(Nc1nc(-c2cccs2)cs1)c1cccc(S(=O)(=O)N2CCCCC2)c1,1.2,1,32*
CCOC(=O)Cc1csc(NC(=O)c2ccc(NC(C)=O)cc2)n1,1.3,3,12
Cc1nn(C2CCS(=O)(=O)C2)c(Cl)c1/C=C/C(=O)OCC(=O)c1c[nH]c2ccccc12 (stereo not given),·,·,4
CCCC[C@@H]1C[C@H]1C(NC(=O)c1cccs1)c1ccccc1C(F)(F)F (stereo not given in full),1.2,·,·
N=c1nc(N)nc(N)n1-c1ccc(S(N)(=O)=O)cc1,·,-17,·
Cc1cccc(-c2noc(CCCC(=O)Nc3cccnc3)n2)c1,0.9,·,+
CCC/C=C(\CCC)C(NS(=O)(=O)c1ccc(C(F)(F)F)cc1)c1ccc(C(=O)OC)cc1 (stereo not given),1.3,·,·
COc1cc(CNCc2ccccn2)ccc1OCC(=O)NC1CCCCC1,·,·,11
Cc1ccc(S(=O)(=O)NC(CC(C)C)C(=O)NCc2ccco2)cc1 (stereo not given),0.9,-32,23
SMILES,MT1-MMP txn act,Smad3 FoxH1 inh,Measles CPE
CC(CN1CCOCC1)OC(=O)c1ccccc1Br (stereo not given),1.1,14,56*
OC(COCc1cccs1)CN1CCN(c2cccc(Cl)c2)CC1 (stereo not given),·,·,54*
Oc1c(Cl)cc(C(c2cc(Cl)c(O)c(Cl)c2)C(c2cc(Cl)c(O)c(Cl)c2)c2cc(Cl)c(O)c(Cl)c2)cc1Cl,·,-7,·
O=C1CCCC(=O)C1=C1SCCCS1,·,·,9
COC(=O)[C@@H]1C[C@@]2(O)[C@H](O)[C@H](O)[C@H](O)C[C@H]2N1Cc1c(F)cccc1Cl,1,·,·
O=C(O)c1ccc(N2Cc3ccccc3C2)cc1O,·,·,71*
COC(=O)c1ccc(N2CCN(CC(=O)c3ccc(-c4ccccc4)cc3)CC2)c([N+](=O)[O-])c1,·,·,4
Cc1ccc(S(=O)(=O)N2CCN(CC(=O)N/N=C/C=C/c3ccccc3)CC2)cc1,·,·,15
COc1ccc(-c2nnn(CC(=O)c3ccc4c(c3)OCCO4)n2)cc1OC,1,3,27*
CN(C)S(=O)(=O)c1ccc(Cl)c(NC(=O)COC(=O)c2cc(-c3ccccc3)nc3ccccc23)c1,·,·,4
O=C(Nc1ccc(Br)cc1)c1ccc(Br)c(S(=O)(=O)Nc2cccnc2)c1,·,·,46*
CN1CCCC[C@@H]1CCN1CCCCC1,·,-3,·
O=C(O)CCSCc1ccc(I)cc1,·,-8,·
Cc1ccc(S(=O)(=O)Oc2cc(S(=O)(=O)O)cc3cc(S(=O)(=O)O)cc(N)c23)cc1,·,6,·
COc1ccc(Cc2ccc3[nH]c(=O)cc(C)c3c2)cc1S(=O)(=O)O,·,19,·
CN(C)c1ccc(C=C(c2nnnn2-c2ccccc2)c2nnnn2-c2ccccc2)cc1,·,·,23*
Cc1ccc(-c2nnc(-c3ccccc3)o2)cc1,0.9,11,10
CCSc1nnc(-c2ccc(Cl)cc2Cl)o1,1.1,-1,3
COc1ccccc1/C=C/C=N/n1c(-c2cc(C)[nH]n2)n[nH]c1=S,·,·,57*
CN(N=O)c1ccc(/C=C/c2ccnc3ccccc23)cc1,·,26,·
Cc1noc(C)c1COC(=O)CCOc1ccccc1,1,-2,15
CCc1cccc(C)c1NC(=O)c1cc(C)oc1C,1.2,-15,11
